The record followed here is PubChem BioAssay (NCI).

The nature of assay [1]: NCI Yeast Anticancer Drug Screen. Data for the rad50 strain (AID 155).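 Note: 0% = growth of vehicle-only cultures of the same strain.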 As to conditions: S. cerevisiae rad50 strain growth inhibition; at 50.0 µM; active compounds read high. An outline of the steps:
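Vehicle-treated cultures provide the reference for the growth inhibition reported for compound-exposed, repair-deficient yeast.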

Assay [2] is described as follows: NCI Yeast Anticancer Drug Screen. Data for the mec2-1 strain (AID 157). The note with it: S. cerevisiae mec2-1 strain, at 50.0 µM, active compounds read high. In a few lines:
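Strain: mec2-1 (DNA repair/cell cycle alteration). Compound exposure, then growth measured; inhibition expressed relative to vehicle.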

Assay [3] can be described thus: NCI Yeast Anticancer Drug Screen. Data for the sgs1 mgt1 strain (AID 161).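 Note: 0% = growth of cultures given vehicle only.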 The note with it: S. cerevisiae sgs1 mgt1 strain, at 50.0 µM, active compounds read high. An outline of the steps: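 Test agents were incubated with a DNA-repair-mutant yeast strain. Growth was then read and compared against vehicle-treated controls.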
Assay [4] can be described thus: NCI Yeast Anticancer Drug Screen. Data for the cln2 rad14 strain (AID 165).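 Note: 0% = growth equal to vehicle treated cultures.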 As to conditions: S. cerevisiae cln2 rad14 strain, at 50.0 µM, active compounds read high. In a few lines:
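Compounds are applied to the cln2 rad14 yeast strain, and growth is then compared with that of vehicle-treated cultures to give inhibition.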

The nature of assay [5]: NCI Yeast Anticancer Drug Screen. Data for the bub3 strain (AID 167). The note with it: S. cerevisiae bub3 mutant strain, at 50.0 µM, active compounds read high. An outline of the steps: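 Mutant yeast screening strain plus compound; vehicle-treated cultures serve as the 0% inhibition reference.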
The nature of assay [6]: NCI Yeast Anticancer Drug Screen. Data for the mlh1 rad18 strain (AID 175). The note with it: S. cerevisiae mlh1 rad18 strain growth inhibition; at 50.0 µM; active compounds read high. An outline of the steps:
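Read-out is yeast growth inhibition, calculated against vehicle-only controls. The compound was applied to a strain engineered with DNA damage repair alterations.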

About 79,000 compounds went through this panel and 15% of them were active in at least one assay; those are over-represented in the sample as a whole. A number with no mark means an inactive call. Activity calls are given as the source filed them. Cut-off read from the data, not from the text of the source: active = growth inhibition above about 70%; inactive = the rest.

Take `CSC1(C)C(=O)Nc2cc(C(F)(F)F)ccc21` (stereo not drawn): the growth inhibition in assay [1] was 17.6%; in assay [2] it was 1.5%; in assay [3], 1.65%; in assay [4] it was 17.4%; in assay [5], 2%; in assay [6], 3.4%.
`Nc1[nH]c(=S)nc2nc3c(c(-c4ccccc4)c12)CCCC3`: the growth inhibition in assay [1] was -45.9%; in assay [2], -13.5%; in assay [3] it was 6.95%; in assay [4], -3.05%; in assay [5] it was -13.6%; in assay [6], -14.4%.
On to `O=C1CN2C(c3ccccc3)=NN(c3ccc([N+](=O)[O-])cc3)C2(c2ccccc2)c2cc(Cl)ccc2N1CC1CC1` (stereo not drawn), for which the growth inhibition was 25.6% in assay [1]; -10.9% in assay [2]; -7.4% in assay [3]; 20.9% in assay [4]; 11.2% in assay [5]; 23.4% in assay [6].
Turning to `CCCCC(=O)c1cc2ccccc2c2ccccc12`, the growth inhibition in assay [1] is -3.7%; in assay [2], -20.4%; in assay [3] it was 0.2%; in assay [4], -11.1%; in assay [5], 10.5%; in assay [6], 6.3%.
Turning to `O=C(NNc1ccccc1)NNc1ccccc1`, the growth inhibition in assay [1] is 32.8%; in assay [2], 21.4%; in assay [3], 45.3%; in assay [4], 46.3%; in assay [5], 20.8%; in assay [6], 29.8%.
With `O=C(O)/C=C\Sc1ccccc1C(=O)O`, the growth inhibition in assay [1] was 2.05%; in assay [2] it was -15.9%; in assay [3] it was -6.5%; in assay [4], -2.05%; in assay [5], -10.2%; in assay [6], 23.1%.
On to `Cc1ccc(OS(=O)(=O)c2ccccc2)cc1`, for which the growth inhibition was 36% in assay [1]; 20.4% in assay [2]; 49.1% in assay [3]; -42.6% in assay [4]; 35.2% in assay [5]; 36.6% in assay [6].
Consider `CC(O)C1OC(n2cnc3c(=S)nc[nH]c32)C(O)C1O` (stereo not drawn), for which the growth inhibition is 7.5% in assay [1]; 15.7% in assay [2]; 0.6% in assay [3]; -98.1% in assay [4]; -4.85% in assay [5]; -13.3% in assay [6].
As to `Cc1cc(O)c(C(C)C)cc1S(=O)(=O)O`, the growth inhibition is 0.7% in assay [1]; 0.2% in assay [2]; 3.75% in assay [3]; -1.5% in assay [4]; 3.25% in assay [5]; 5.15% in assay [6].
For `O=C(O)C1C=CCN1` (stereo not drawn), the growth inhibition in assay [1] is 0.8%; in assay [2], 1.2%; in assay [3], 0.15%; in assay [4], -6.55%; in assay [5], -18.6%; in assay [6] it was -3.5%.
For `CC1(C)CC(=O)C2=C(C1)NC(=S)C(C#N)C2c1ccccc1` (stereo not drawn), the growth inhibition in assay [1] is 10.2%; in assay [2] it was -4%; in assay [3], 14.7%; in assay [4], 9.55%; in assay [5] it was 21.1%; in assay [6], 30.2%.
In the case of `C/C(=N\NS(=O)(=O)c1ccc([N+](=O)[O-])cc1)c1ccc[n+]([O-])n1`, the growth inhibition in assay [1] is -19.2%; in assay [2], -18.6%; in assay [3] it was -13.6%; in assay [4], -2.75%; in assay [5] it was 2.15%; in assay [6], -34%.
Regarding `NC(N)=NNC(=S)S`, the growth inhibition in assay [1] is 10.9%; in assay [2] it was -5.15%; in assay [3] it was 23.5%; in assay [4], 5.1%; in assay [5], 20.3%; in assay [6], 12.8%.
Consider `c1cc[n+](CC[n+]2ccccn2)nc1`, for which the growth inhibition is 11.7% in assay [1]; 22% in assay [2]; 7.65% in assay [3]; 16.4% in assay [4]; 45.6% in assay [5]; 46.1% in assay [6].
As to `O[C@@H]1CC2(Cl)CC1(Cl)C(Cl)=C2Cl` (stereo partly drawn), the growth inhibition in assay [1] is 19.4%; in assay [2], 5.5%; in assay [3], 11.7%; in assay [4], -2.05%; in assay [5] it was -4.1%; in assay [6], 18.5%.
Take `COC1OC(C(=O)O)C(O)C(O)C1O` (stereo not drawn): the growth inhibition in assay [1] was 6.75%; in assay [2], -21.1%; in assay [3], -2.6%; in assay [4] it was -4%; in assay [5] it was -17.6%; in assay [6] it was 8.3%.
Regarding `NC(=O)C(F)(F)c1ccccc1`, the growth inhibition in assay [1] is 2.3%; in assay [2] it was -12.8%; in assay [3], 14.8%; in assay [4] it was 10.1%; in assay [5], 21.4%; in assay [6] it was 9.8%.
`Cc1cc(C)c(C#N)c(N)n1`: the growth inhibition is -0.8% in assay [1]; -12.8% in assay [2]; -14.3% in assay [3]; -17.9% in assay [4]; 7.7% in assay [5]; -14.9% in assay [6].
Turning to `COc1ccc2oc(C(=O)O)cc2c1`, the growth inhibition is -4.55% in assay [1]; -3.65% in assay [2]; -9.05% in assay [3]; -25% in assay [4]; -6.6% in assay [5]; 0.6% in assay [6].
`Fc1ccc(C2=NOC3COC4C=CC=CC4OCC23)cc1` (stereo not drawn): the growth inhibition in assay [1] is -29.2%; in assay [2] it was -34.9%; in assay [3], -22.9%; in assay [4] it was -9.15%; in assay [5], -45.1%; in assay [6] it was -42.2%.
On to `Cc1c2c(cc3c(=O)ccn(CCN(C)C)c13)c(=O)ccn2CCN(C)C`, for which the growth inhibition is -71.1% in assay [1]; -22.8% in assay [2]; -11.8% in assay [3]; 14.3% in assay [4]; -20.4% in assay [5]; -16.4% in assay [6].
For `Oc1c(Cl)cc(Cl)cc1CN(Cc1cc(Cl)cc(Cl)c1O)c1ccccc1`, the growth inhibition is 15.8% in assay [1]; 16.9% in assay [2]; 40.8% in assay [3]; 52.1% in assay [4]; 27.1% in assay [5]; 12.7% in assay [6].
On to `O=C(Cc1ccccc1)N/N=C\Cc1ccccc1`, for which the growth inhibition was -4.85% in assay [1]; 22.8% in assay [2]; 20.8% in assay [3]; -14.1% in assay [4]; -2.35% in assay [5]; 2.25% in assay [6].
For the compound `O=C(Nc1ccc(Cl)cc1C(F)(F)F)C(=O)Nn1c(=S)[nH]c2ccccc2c1=O`, the growth inhibition was -5.9% in assay [1]; -15.2% in assay [2]; 8.5% in assay [3]; -2.7% in assay [4]; -1.1% in assay [5]; 18.9% in assay [6].
`COc1cc(NC(C)CNC(C)C)c2ncccc2c1` (stereo not drawn): the growth inhibition is -15.7% in assay [1]; -4.85% in assay [2]; -2.1% in assay [3]; -34% in assay [4]; 7% in assay [5]; 2.1% in assay [6].
For `Cc1n[nH]c(=S)n1N`, the growth inhibition in assay [1] is -9.4%; in assay [2] it was -1.9%; in assay [3], -24.4%; in assay [4], -25.9%; in assay [5], -14.5%; in assay [6], -3.5%.
Turning to `N#CC1(N)c2ccccc2-c2ccccc21`, the growth inhibition is 34.8% in assay [1]; 1.95% in assay [2]; 3.4% in assay [3]; 9.65% in assay [4]; 3.65% in assay [5]; 4.8% in assay [6].
Consider `OCCOCCNc1ncnc2cc(Cl)ccc12`, for which the growth inhibition was -12.4% in assay [1]; -14.7% in assay [2]; 5.25% in assay [3]; -14.2% in assay [4]; 7.2% in assay [5]; 4.2% in assay [6].
Regarding `COc1ccccc1NC(=O)Nc1ccc(Nc2ccccc2)cc1`, the growth inhibition was 92.7% (active) in assay [1]; 94.2% (active) in assay [2]; 92.2% (active) in assay [3]; 90.3% (active) in assay [4]; 92.2% (active) in assay [5]; 92.7% (active) in assay [6].
In the case of `CC(=O)N(C)c1ccc(NC(=O)Cc2ccccc2)cc1`, the growth inhibition was 12.7% in assay [1]; 22.7% in assay [2]; 23.6% in assay [3]; 9.95% in assay [4]; 35.5% in assay [5]; -2.35% in assay [6].
Regarding `CC(C)CC1=[N+]=C(NC#N)N=C(CCC(=O)Nc2ccccc2[N+](=O)[O-])C1`, the growth inhibition was -10.1% in assay [1]; -5.5% in assay [2]; -5.55% in assay [3]; 20.9% in assay [4]; 0.65% in assay [5]; 1.7% in assay [6].
Take `Cc1ccc(S(=O)(=O)N/N=C/c2ccsc2)cc1`: the growth inhibition in assay [1] is 20.6%; in assay [2], 13.3%; in assay [3] it was 27.9%; in assay [4] it was 18.8%; in assay [5], 23%; in assay [6] it was 33%.
On to `NNC(=O)C(CSC(c1ccccc1)(c1ccccc1)c1ccccc1)NC(=O)OCc1ccccc1` (stereo not drawn), for which the growth inhibition in assay [1] is 87.1% (active); in assay [2] it was 86% (active); in assay [3] it was 94.8% (active); in assay [4] it was 83.6% (active); in assay [5], 89% (active); in assay [6] it was 95.2% (active).
Turning to `CSc1ccccc1N.[Cl][Cu][Cl]`, the growth inhibition is 28.8% in assay [1]; 19.4% in assay [2]; -2% in assay [3]; 14.8% in assay [4]; 28.1% in assay [5]; 28.4% in assay [6].
In the case of `Cc1c2cc3c(c1O)C(=O)CC(O3)c1ccc(O)c(c1)-c1cccc(c1O)C(=O)OCC1OC(O2)C(O)C(O)C1O` (stereo not drawn), the growth inhibition in assay [1] was 51.2%; in assay [2], 54.4%; in assay [3], 32%; in assay [4] it was 34.5%; in assay [5], 39.6%; in assay [6] it was 30.1%.
`Cc1c2oc3c(C)ccc(C(=O)NCCN4CCN(c5ccccc5)CC4)c3nc-2c(C(=O)NCCN2CCN(c3ccccc3)CC2)c(N)c1=O`: the growth inhibition in assay [1] was -4.7%; in assay [2], 2.2%; in assay [3], -8.5%; in assay [4], -11.3%; in assay [5], -3.9%; in assay [6] it was -32.6%.
In the case of `CC(=O)c1cccc(NC(=O)C(=O)C(C2OC(=O)c3ccccc32)[N+](=O)[O-])c1` (stereo not drawn), the growth inhibition in assay [1] is 5.45%; in assay [2], 11.6%; in assay [3], 17.6%; in assay [4] it was 11.4%; in assay [5], 3.2%; in assay [6], 8.5%.
In the case of `O=c1c2cc([N+](=O)[O-])ccc2c2ccc([N+](=O)[O-])cc2c(=O)n1-c1ccc2c(c1)Cc1ccccc1-2`, the growth inhibition in assay [1] was 21.5%; in assay [2] it was -21%; in assay [3] it was -19.2%; in assay [4], -21.4%; in assay [5], -8.35%; in assay [6], -5%.
